Test results: PubChem BioAssay (NCATS)
Inconclusive results are not listed. Active and inactive are the calls of the source. The call rests on the fitted dose curve; in most records, active means well fitted curve in the direction sought with a large enough effect; inconclusive means small, poorly fitted or top-dose-only effect, or another doubt; inactive means no such curve, though single readings can be large; an effect the other way counts as inactive or inconclusive.

Legend:
NIH3T3 = experiment: qHTS assay to identify novel small-molecules to repurpose for Merkel cell carcinoma treatment (AID 1296009); settings: MCC and control cell lines, CellTiter-Glo viability, 72 h; series mostly up to 44.8 µM; further: nearly all actives have a fitted effect of over 60% in size
Procedure, shortened: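 Cell viability, measured as CellTiter-Glo luminescence, was normalized between DMSO and no-cell wells. The cells had been exposed to 8- or 11-point compound dilutions for 72 hr at 37 degree celsius.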

C33A = experiment: Primary qHTS to identify gynecologic anti-cancer compounds using libraries of approved drugs and bioactive compounds (AID 1345084); settings: Gynecologic cancer cell panel viability, ATPlite luminescence, 48 h; series mostly up to 57.5 µM; further: nearly all actives have a fitted effect of over 55% in size; further: potency means the concentration at half of the fitted maximal effect; on activity change, negative = cytotoxicity: on the % scale 0 is the no-effect control and ±100 the full control effect
Procedure, shortened: (§1)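 In this quantitative HTS, cell killing is estimated from loss of ATP-dependent luciferase light. Cells see five compound concentrations over a 48 h exposure.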

CAOV3 = experiment: as above; settings: Gynecologic cancer cell panel viability, ATPlite luminescence, 48 h; series mostly up to 57.5 µM
Procedure, shortened: as §1

CASKI = experiment: as above; settings: Gynecologic cancer cell panel viability, ATPlite luminescence, 48 h; series mostly up to 57.5 µM
Procedure, shortened: as §1

Es-2 = experiment: as above; settings: Gynecologic cancer cell panel viability, ATPlite luminescence, 48 h; series mostly up to 57.5 µM
Procedure, shortened: as §1

HeLa = experiment: as above; settings: Gynecologic cancer cell panel viability, ATPlite luminescence, 48 h; series mostly up to 57.5 µM
Procedure, shortened: as §1

Hek293T = experiment: as above; settings: Gynecologic cancer cell panel viability, ATPlite luminescence, 48 h, control line for the selectivity index; series mostly up to 57.5 µM
Procedure, shortened: as §1

JEG-3 = experiment: as above; settings: Gynecologic cancer cell panel viability, ATPlite luminescence, 48 h; series mostly up to 57.5 µM
Procedure, shortened: as §1

OV90 = experiment: as above; settings: Gynecologic cancer cell panel viability, ATPlite luminescence, 48 h; series mostly up to 57.5 µM
Procedure, shortened: as §1

CC1CCCC(O)CCC/C=C/c2cc(OS(=O)(=O)O)cc(O)c2C(=O)O1 (stereo not given)
inactive: Potency (NIH3T3) | Potency (C33A) | Potency (CAOV3) | Potency (CASKI) | Potency (Es-2) | Potency (HeLa) | Potency (Hek293T) | Potency (JEG-3) | Potency (OV90)

CCC(C)/C=C(C)/C=C/C1=CC2=C(Cl)C(=O)C(C)(OC(C)=O)C(=O)C2(O)C(OC)O1 (stereo not given)
inactive: Potency (NIH3T3) | Potency (C33A) | Potency (CAOV3) | Potency (CASKI) | Potency (Es-2) | Potency (HeLa) | Potency (JEG-3) | Potency (OV90)

N#Cc1cc(C2=Nc3ccc(Br)cc3NC(=O)C2)ccn1
inactive: Potency (NIH3T3) | Potency (C33A) | Potency (CAOV3) | Potency (CASKI) | Potency (Es-2) | Potency (HeLa) | Potency (Hek293T) | Potency (JEG-3) | Potency (OV90)

O=C([C@@H](Cc1cccc(C(F)(F)F)c1)NS(=O)(=O)c1cc(F)c2c(c1)CCNC2)N1CCCC1
inactive: Potency (NIH3T3) | Potency (C33A) | Potency (CAOV3) | Potency (CASKI) | Potency (Es-2) | Potency (HeLa) | Potency (Hek293T) | Potency (JEG-3) | Potency (OV90)

CCCn1cc2c(nc(NC(=O)Nc3ccc(OC)cc3)n3nc(-c4ccco4)nc23)n1
inactive: Potency (NIH3T3) | Potency (C33A) | Potency (CAOV3) | Potency (CASKI) | Potency (Es-2) | Potency (HeLa) | Potency (Hek293T) | Potency (JEG-3) | Potency (OV90)

Cc1cc(F)ccc1[C@H]1C[C@@H](N2CCN3C(=O)CC[C@H]3C2)CCN1C(=O)N(C)[C@H](C)c1cc(C(F)(F)F)cc(C(F)(F)F)c1
inactive: Potency (NIH3T3) | Potency (C33A) | Potency (CAOV3) | Potency (CASKI) | Potency (Es-2) | Potency (HeLa) | Potency (JEG-3) | Potency (OV90)

COc1ccc2cc(-c3cc(-c4cc(Cl)cc(Cl)c4)nn3C(C)c3ccc(C(=O)NCCC(=O)O)cc3)ccc2c1 (stereo not given)
inactive: Potency (NIH3T3) | Potency (C33A) | Potency (CAOV3) | Potency (CASKI) | Potency (Es-2) | Potency (HeLa) | Potency (Hek293T) | Potency (JEG-3) | Potency (OV90)

CC(C)c1cc(-c2ccc(F)c3ccccc23)nc(N)n1
inactive: Potency (NIH3T3) | Potency (C33A) | Potency (CAOV3) | Potency (CASKI) | Potency (Es-2) | Potency (HeLa) | Potency (Hek293T) | Potency (JEG-3) | Potency (OV90)

CC(=O)OCC(=O)[C@@]12O[C@@H]1C[C@H]1[C@@H]3CC=C4C[C@@H](O)CC[C@]4(C)[C@H]3CC[C@@]12C
inactive: Potency (NIH3T3) | Potency (C33A) | Potency (CAOV3) | Potency (CASKI) | Potency (Es-2) | Potency (HeLa) | Potency (Hek293T) | Potency (JEG-3) | Potency (OV90)

CC[C@H](C)/C=C(C)/C=C/C1=CC2=C(Cl)C(=O)[C@](C)(O)[C@H](OC(C)=O)[C@H]2CO1
inactive: Potency (NIH3T3) | Potency (C33A) | Potency (CAOV3) | Potency (CASKI) | Potency (Es-2) | Potency (HeLa) | Potency (Hek293T) | Potency (JEG-3) | Potency (OV90)

CN1CCc2cc3c(cc2C(=O)Cc2cc4c(cc2C1)OCO4)OCO3
inactive: Potency (NIH3T3) | Potency (C33A) | Potency (CAOV3) | Potency (CASKI) | Potency (Es-2) | Potency (HeLa) | Potency (Hek293T) | Potency (JEG-3) | Potency (OV90)

O=C(Nc1ccccc1C(=O)Nc1ccc(CCO)cc1)c1ccc([N+](=O)[O-])cc1
inactive: Potency (NIH3T3) | Potency (C33A) | Potency (CAOV3) | Potency (CASKI) | Potency (Es-2) | Potency (HeLa) | Potency (Hek293T) | Potency (JEG-3) | Potency (OV90)

O=c1[nH]cnc2c([C@@H]3N[C@H](CO)[C@@H](O)[C@H]3O)c[nH]c12
inactive: Potency (NIH3T3) | Potency (C33A) | Potency (CAOV3) | Potency (CASKI) | Potency (Es-2) | Potency (HeLa) | Potency (Hek293T) | Potency (JEG-3) | Potency (OV90)

CCC[C@@]1(CCc2ccccc2)CC(O)=C([C@H](CC)c2cccc(NS(=O)(=O)c3ccc(C(F)(F)F)cn3)c2)C(=O)O1
inactive: Potency (NIH3T3) | Potency (C33A) | Potency (CAOV3) | Potency (CASKI) | Potency (Es-2) | Potency (HeLa) | Potency (Hek293T) | Potency (JEG-3) | Potency (OV90)

CC(O)C(C)n1ncn(-c2ccc(N3CCN(c4ccc(OCC5COC(Cn6cncn6)(c6ccc(Cl)cc6Cl)O5)cc4)CC3)cc2)c1=O (stereo not given)
inactive: Potency (C33A) | Potency (CAOV3) | Potency (CASKI) | Potency (Es-2) | Potency (HeLa) | Potency (Hek293T)

CC(C)(O)/C=C/C(=O)[C@](C)(O)[C@H]1[C@H](O)C[C@@]2(C)[C@@H]3CC=C4[C@@H](C[C@H](O[C@@H]5O[C@H](CO)[C@@H](O)[C@H](O)[C@H]5O)C(=O)C4(C)C)[C@]3(C)C(=O)C[C@]12C
inactive: Potency (NIH3T3) | Potency (C33A) | Potency (CASKI) | Potency (Es-2) | Potency (HeLa) | Potency (Hek293T) | Potency (JEG-3) | Potency (OV90)

CCn1c(-c2nonc2N)nc2c(C#CC(C)(C)O)ncc(OCC3CCCNC3)c21 (stereo not given)
inactive: Potency (NIH3T3) | Potency (Es-2) | Potency (HeLa) | Potency (JEG-3)

CC(=O)NCc1cccc(OC[C@@H](O)CNCCc2ccc(NS(=O)(=O)c3ccccc3)cc2)c1
inactive: Potency (NIH3T3) | Potency (C33A) | Potency (CASKI) | Potency (Es-2) | Potency (HeLa) | Potency (Hek293T) | Potency (JEG-3)

O=C(Nc1ncc([N+](=O)[O-])s1)c1ccccc1O
inactive: Potency (NIH3T3) | Potency (C33A) | Potency (CAOV3) | Potency (CASKI) | Potency (HeLa) | Potency (Hek293T) | Potency (JEG-3) | Potency (OV90)

O=C(NCC1CCN(Cc2cccc(Cl)c2)CC1)[C@@H]1CCCN(c2ncnc3c2nc2n3CCCC2)C1
inactive: Potency (NIH3T3) | Potency (C33A) | Potency (CASKI) | Potency (Es-2) | Potency (HeLa) | Potency (Hek293T) | Potency (JEG-3) | Potency (OV90)

CCn1c(-c2nonc2N)nc2c(C#CCO)ncc(OCCCN)c21
inactive: Potency (NIH3T3) | Potency (C33A) | Potency (Es-2) | Potency (HeLa)
active: Potency (CASKI) 25.1 µM

Cc1cc2occ(CN(C)CCN(C)Cc3cn(-c4cccc(C(F)(F)F)c4)c4ccccc34)c(=O)c2cc1C
active: Potency (C33A) 31.6 µM

C/C=C(\C)[C@@H]1C(C)=C[C@@H]2[C@H]([C@@H]1/C=C/C=C/C(=O)O)[C@@H](C)CC[C@@H]2O
inactive: Potency (C33A)

O=C(NCCN1CCC(n2c(=O)[nH]c3ccccc32)CC1)c1ccc2ccccc2c1
inactive: Potency (C33A) | Potency (CAOV3) | Potency (CASKI) | Potency (Es-2) | Potency (HeLa) | Potency (Hek293T) | Potency (JEG-3)

COC1CC(O[C@H]2CC[C@]3(C)C4CC[C@]5(C)C(C6=CC(=O)OC6)=CCC56OC46CC[C@@H]3C2)OC(C)C1O[C@@H]1O[C@H](CO[C@@H]2O[C@H](CO)[C@@H](O)[C@H](O)[C@H]2O)[C@@H](O)[C@H](O)[C@H]1O (stereo not given in full)
active: Potency (C33A) 2.82 µM | Potency (Es-2) 3.16 µM | Potency (HeLa) 3.55 µM | Potency (Hek293T) 2.82 µM
inactive: outcome (NIH3T3) inactive [at 9.27 µM] | activity change, negative = cytotoxicity (CASKI) -27.8% [at 11.6 µM]
